Assay results taken from PubChem BioAssay (NCATS).
A number with no mark means an inactive call. The source made the active and inactive calls. The call rests on the fitted dose curve; in most records, active means well fitted curve in the direction sought with a large enough effect; inconclusive means small, poorly fitted or top-dose-only effect, or another doubt; inactive means no such curve, though single readings can be large or run the other way.

Target: Alpha-galactosidase (Coffea arabica) (UniProt Q42656)
Assay: Counterscreen for Glucocerebrosidase Inhibitors: qHTS Assay for Coffee Bean alpha-Galactosidase at pH 4.5 (AID 957);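 further: plate controls were enzyme alone for no effect and no enzyme for full effect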
Conditions: purified coffee bean alpha-galactosidase, fluorogenic substrate; series mostly up to 76.9 µM; activity change, negative = inhibition: at the top concentration
In short: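 Coffee bean alpha-galactosidase 2 nM, substrate 4-MU-alpha-Gal 80 uM, pH 4.5 citrate/Tween-20, 20 min RT. Cpd titration 0.7 nM–77 uM. Stop pH 10, fluorescence 365/440 nm; Hill-equation AC50.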

Chain of Alpha-galactosidase (Coffea arabica) (Q42656 whole entry, looked up): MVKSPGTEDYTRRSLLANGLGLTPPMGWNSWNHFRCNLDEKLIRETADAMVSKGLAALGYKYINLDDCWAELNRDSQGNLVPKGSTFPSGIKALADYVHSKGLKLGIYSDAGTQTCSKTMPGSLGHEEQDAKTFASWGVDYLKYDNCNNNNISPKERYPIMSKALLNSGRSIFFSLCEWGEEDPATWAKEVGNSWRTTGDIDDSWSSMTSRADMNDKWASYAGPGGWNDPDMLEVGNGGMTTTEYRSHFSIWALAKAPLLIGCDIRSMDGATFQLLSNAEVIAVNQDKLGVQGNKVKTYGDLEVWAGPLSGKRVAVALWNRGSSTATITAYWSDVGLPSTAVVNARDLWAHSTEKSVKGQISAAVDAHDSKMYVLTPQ

| SMILES | activity change, negative = inhibition [%] | outcome |
| --- | --- | --- |
| CC1=NS(=O)(=O)c2cc(Cl)ccc2N1 | 0.0065 |  |
| N[C@@H]1CONC1=O |  | inactive |
| Cn1ccc2cc3c(cc21)CCN3C(=O)Nc1cccnc1 | -2.03 |  |
| CCN(CC)C(=S)SSC(=S)N(CC)CC | -4.34 |  |
| CC(=O)[C@H]1CC[C@H]2[C@@H]3CC[C@H]4C[C@H](O)CC[C@]4(C)[C@H]3C(=O)C[C@]12C | 1.84 |  |
| COc1cc(Cc2cnc(N)nc2N)cc(OC)c1OC | -1.43 |  |
| Clc1ccc(C(c2ccccc2Cl)C(Cl)Cl)cc1 (centres undefined) | -2.22 |  |
| COc1ccc(Cc2nccc3cc(OC)c(OC)cc23)cc1OC | -2.91 |  |
| Nc1ncn([C@@H]2O[C@H](CO)[C@@H](O)[C@H]2O)c(=O)n1 | -0.98 |  |
